Measurements from PubChem BioAssay (NCI).
Several values for one entry are separate records, joined by “and”; a condition that tells them apart may be missing. Equal values may be shown once. This is part of a sample that, as a whole, favours compounds with a hit. Of some 83,000 tested, about 20% had one in any assay.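 96-well plates, one dose, 48 hours. Percent growth reported; active if below 10.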 Activity calls are given as the source filed them.

Assays:
Experiment in all cases: NCI-60 one-dose screen, 48 h (100 = growth as untreated, 0 = no growth, -100 = all killed)
Settings in all cases: 10 µM unless noted
[1] = test system: HCT-15 colon
[2] = test system: HT29 colon
[3] = test system: SNB-75 CNS
[4] = test system: SNB-19 CNS
[5] = test system: U251 CNS
[6] = test system: PC-3 prostate
[7] = test system: SK-MEL-5 melanoma
[8] = test system: UACC-62 melanoma
[9] = test system: LOX IMVI melanoma
[10] = test system: SK-MEL-28 melanoma

Measured: growth

CCOC(=O)C(=Cc1ccc(C#N)cc1)C(=O)OCC
inactive: [3] 42.9% | [4] 65.2% | [5] 50.3% | [6] 33.3% | [7] 59.6% | [8] 10.6%
active: [1] -21% | [2] -39.7% | [9] -54.9% | [10] -17.7%

COC1=CC(=O)C(OC)=C(O)C1=O
inactive: [1] 97.7% | [2] 106% | [3] 77% | [4] 101% | [5] 101% | [6] 97.2% | [7] 97.8% | [8] 96.1% | [9] 99.6% | [10] 102%

Clc1ccc(CNc2ccc3nc(CCC4CCCCC4)[nH]c3c2)cc1
inactive: [3] 77.2% | [4] 71.1% | [5] 43.8% | [6] 46.7% | [8] 67.4% | [9] 72% | [10] 42%
active: [1] 9.61% | [2] 4.9% | [7] 0.653%

COc1ccc(/C=C2\COc3ccc(O)c(O)c3C2=O)c(OC)c1OC
active: [1] 1.33% | [8] -56.9% | [9] 0.166%
inactive: [2] 44.7% | [3] 37.9% | [4] 28.2% | [5] 14.4% | [6] 36.8% | [7] 35.5% | [10] 58%

CCCc1cc(C(N)=S)ccn1
inactive: [1] 102% | [2] 97.6% | [3] 103% | [4] 115% | [5] 103% | [6] 98.3% | [7] 107% | [8] 108% | [9] 96.7% | [10] 116%

O=C(CC1(O)C(=O)Nc2ccc(Br)cc21)c1ccc(Cl)cc1 (stereo not given)
inactive: [1] 109% | [2] 97.8% | [3] 81.8% | [4] 107% | [5] 94.6% | [6] 81.6% | [7] 96.8% | [8] 98.1% | [9] 99.3% | [10] 120%

CC(=O)c1nn(-c2ccccc2)/c(=N/N=Cc2cn(-c3ccccc3)nc2-c2cc3ccccc3oc2=O)s1
inactive: [1] 98.1% | [2] 109% | [3] 104% | [4] 103% | [5] 91.6% | [6] 101% | [7] 101% | [8] 92.9% | [9] 98.9% | [10] 111%

CN(C)CC1(C)Cc2ccsc2C1O (stereo not given)
inactive: [1] 108% and 105% | [2] 104% and 99.1% | [3] 110% and 101% | [4] 108% and 106% | [5] 112% and 103% | [6] 98.2% and 100% | [7] 110% and 107% | [8] 109% and 112% | [9] 97.3% and 102% | [10] 120% and 126%

COc1ccc2c(c1)c(C(=O)c1nc(-c3cn(C)c4ccccc34)no1)cn2C
inactive: [1] 82.9% | [2] 88.8% | [3] 108% | [4] 92.8% | [5] 101% | [6] 83.8% | [7] 82.2% | [8] 76.6% | [9] 103% | [10] 93.4%

O=C(CCCCCCCCC(=O)N/N=C\c1ccccc1O)N/N=C\c1ccccc1O
active: [7] -59.8% | [8] -7.2%
inactive: [1] 22.1% | [2] 68.4% | [3] 37.5% | [4] 24.1% | [5] 15.2% | [6] 31.5% | [9] 10.8% | [10] 35.6%

N#C/C(=C\c1ccc(Br)cc1)n1nnc2c(F)cccc21
active: [1] 1.57% | [2] -0.198% | [5] -19.5% | [6] 4.26% | [7] -12.1% | [8] -37.5% | [9] -69.1% | [10] -3.74%
inactive: [3] 18.8% | [4] 15%

Cc1ccc(S(=O)(=O)OC[C@@]2(C)CC[C@]3(C)CC[C@]4(C)C(=CC[C@@H]5[C@@]6(C)CCCNC(C)(C)[C@@H]6CC[C@]54C)[C@@H]3C2)cc1
inactive: [7] 40.1% | [10] 55.6%
active: [1] -89.7% | [2] -88.2% | [3] -57.1% | [4] -16.7% | [5] -89.6% | [6] -10.3% | [8] -69.2% | [9] -99.5%

Nc1n[nH]c2cccc(C#Cc3cccc(C(=O)Nc4ccc(CN5CCOCC5)c(C(F)(F)F)c4)c3)c12
active: [8] 5.89% | [9] 6.76%
inactive: [1] 22.5% | [2] 17.4% | [3] 52.9% | [4] 75.2% | [5] 40.3% | [6] 29.5% | [7] 17.5% | [10] 14.5%

Cc1ccc(Cl)cc1N1CCN(C(=O)[C@@H]2C[C@@H]2c2ccc(F)cc2)CC1
inactive: [1] 85.4% | [2] 72.7% | [3] 96.2% | [4] 92% | [5] 90% | [6] 69.1% | [7] 80.7% | [8] 69.7% | [9] 97.6% | [10] 103%

O=C(NNC(=S)Nc1ccccc1)c1ccncc1
inactive: [1] 101% | [2] 99.6% | [3] 102% | [4] 110% | [5] 105% | [6] 90.1% | [7] 109% | [8] 109% | [9] 101% | [10] 115%

COc1c(F)cc(-n2c(C(=O)N3CC(F)C3)cc3cccnc32)cc1F
inactive: [1] 98.6% | [2] 104% | [3] 82.2% | [4] 94.2% | [5] 97.7% | [6] 95.3% | [7] 99% | [8] 101% | [9] 84.2% | [10] 122%

CC/C(=C(/c1ccc(Cl)cc1)c1ccc(OCCN2CCOCC2)cc1)c1ccccc1
inactive: [1] 94.1% | [2] 75.6% | [3] 105% | [4] 98.6% | [5] 93.6% | [6] 73.1% | [7] 108% | [8] 88.2% | [9] 108% | [10] 98.8%

O=C(NNc1ccccc1)c1ccccc1
inactive: [1] 47.7% and 40.7% | [2] 85.5% and 84.8% | [3] 70.6% and 87.6% | [4] 95% and 99.3% | [5] 90.8% | [6] 75.1% and 53.8% | [7] 98.8% and 100% | [8] 29.6% and 30.9% | [9] 58.4% and 52.7% | [10] 89.8% and 108%

CN(C)C1CCN(C(=O)c2ccc(NC(=O)Nc3ccc(-c4nc(N5CCOCC5)c5cccn5n4)cc3)cc2)CC1
active: [2] 6.06% | [3] -40.5% | [4] 3% | [5] 5.17% | [6] 3.69% | [7] -63.6% | [8] -43.5% | [9] -2.24% | [10] -22.4%
inactive: [1] 40.5%

N=c1ccccn1CCO
inactive: [1] 87% | [2] 97.3% | [3] 113% | [4] 93.5% | [5] 109% | [6] 92.7% | [7] 104% | [8] 98.1% | [9] 104% | [10] 108%

CCN1C(=S)N(CC)C2C1NC(=S)N2/N=C/C=C/c1ccccc1 (stereo not given)
active: [2] 5.26% | [3] -21.6%
inactive: [1] 26.5% | [4] 31.4% | [5] 27.7% | [6] 36.5% | [7] 25% | [8] 24.5% | [9] 37.6% | [10] 53.6%

OCCN1CCN(c2cc(-c3cccc(OC(F)(F)F)c3)nc3ccc(N4CCCC4)cc23)CC1
active: [2] 5.34% | [9] 9.02%
inactive: [1] 10.9% | [3] 53.5% | [4] 74.1% | [5] 29.3% | [6] 25.9% | [7] 46.7% | [8] 59.6% | [10] 71.1%

O=C1/C(=C/c2ccccc2)CN(C(=O)C(Cl)Cl)C/C1=C\c1ccccc1
inactive: [3] 43.9%
active: [1] -24.2% | [2] 5.46% | [4] -35.8% | [5] -63.8% | [6] -32.8% | [7] -32.3% | [8] -66.4% | [9] -88.4% | [10] -25.7%

COc1ccc(-c2cc(=O)c3c(O)cc(O)cc3o2)cc1
inactive: [1] 103% and 100% | [2] 110% and 109% | [3] 99.1% and 118% | [4] 105% and 83.4% | [5] 92.9% and 84% | [6] 94.9% and 83.8% | [7] 104% and 92.7% | [8] 104% and 96.9% | [9] 82.8% and 91.6% | [10] 113% and 111%

C[N+]1=C(/C=C\C=C\c2ccccc2)C(C)(C)c2ccccc21
active: [7] -39.7% | [8] -16.1% | [10] -35.5%
inactive: [1] 14.2% | [2] 12.3% | [3] 81.8% | [4] 27.4% | [5] 14% | [6] 30.7% | [9] 12.6%
